# Experimental data as given in paper PMC7862700, “An all-to-all approach to the identification of sequence-specific readers for epigenetic DNA modifications on cytosine”.
# Experiments:
# Assay in all cases: DAPPL (digital affinity profiling via proximity ligation, sequencing); 10 mM Tris-HCl pH 7.5, 50 mM NaCl, 1 mM DTT, 4% glycerol, room temperature, 30 min; GST-TFs on glutathione beads, 16-mer random dsDNA library, 0.1% formaldehyde crosslink after washing; high values mean tight binding
# FLI1 = molecular target: T1, FLI1 (Homo sapiens, UniProt Q01543 1-452); conditions: protein: recombinant; tags: N-terminal GST; dsDNA, one strand shown
# T1 sequence: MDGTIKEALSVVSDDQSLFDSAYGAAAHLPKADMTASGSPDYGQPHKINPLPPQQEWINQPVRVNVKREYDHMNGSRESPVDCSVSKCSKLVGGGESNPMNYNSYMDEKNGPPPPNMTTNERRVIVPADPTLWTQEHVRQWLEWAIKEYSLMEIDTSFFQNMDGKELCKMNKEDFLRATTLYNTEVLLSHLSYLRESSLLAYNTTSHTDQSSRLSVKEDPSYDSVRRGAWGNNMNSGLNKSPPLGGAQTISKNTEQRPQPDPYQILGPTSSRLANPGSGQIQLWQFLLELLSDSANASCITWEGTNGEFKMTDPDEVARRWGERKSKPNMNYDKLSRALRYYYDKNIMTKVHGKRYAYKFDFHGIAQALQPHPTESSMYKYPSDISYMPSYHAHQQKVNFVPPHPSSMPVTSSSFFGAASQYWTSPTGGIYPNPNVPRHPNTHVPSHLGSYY
# In short: (§1)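 A tag-only sample was pooled with DNA-barcoded human transcription factors that had been expressed in yeast as GST fusions and captured on glutathione beads. The pools were incubated for 30 min at room temperature with 200 nmole of a random double-stranded 16-mer DNA library in Tris/NaCl/DTT/glycerol buffer, then washed, crosslinked with 0.1% formaldehyde, proximity-ligated (BsaI/T4 ligase, 1 h, 37 °C), PCR-amplified and sequenced on an Illumina NextSeq500. Binding signal is each hexamer's read frequency for a factor divided by its frequency for the tag-only sample.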
# ELK1 = molecular target: T2, ELK1 (Homo sapiens, UniProt P19419 1-428); conditions: protein: recombinant; tags: N-terminal GST; dsDNA, one strand shown
# T2 sequence: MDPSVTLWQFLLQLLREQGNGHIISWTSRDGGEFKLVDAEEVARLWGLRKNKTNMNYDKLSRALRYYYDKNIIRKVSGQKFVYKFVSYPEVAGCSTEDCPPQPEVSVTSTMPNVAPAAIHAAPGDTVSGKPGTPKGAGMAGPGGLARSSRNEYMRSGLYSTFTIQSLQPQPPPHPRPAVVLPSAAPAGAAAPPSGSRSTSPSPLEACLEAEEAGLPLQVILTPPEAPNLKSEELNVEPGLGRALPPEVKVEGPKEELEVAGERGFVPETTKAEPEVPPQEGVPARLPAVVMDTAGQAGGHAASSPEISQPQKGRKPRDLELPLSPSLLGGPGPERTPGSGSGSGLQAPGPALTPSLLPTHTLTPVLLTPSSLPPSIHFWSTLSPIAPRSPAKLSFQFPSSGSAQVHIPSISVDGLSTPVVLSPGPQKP
# In short: as §1
# GABPA = molecular target: T3, GABPA (Homo sapiens, UniProt Q06546 1-454); conditions: protein: recombinant; tags: N-terminal GST; dsDNA, one strand shown
# T3 sequence: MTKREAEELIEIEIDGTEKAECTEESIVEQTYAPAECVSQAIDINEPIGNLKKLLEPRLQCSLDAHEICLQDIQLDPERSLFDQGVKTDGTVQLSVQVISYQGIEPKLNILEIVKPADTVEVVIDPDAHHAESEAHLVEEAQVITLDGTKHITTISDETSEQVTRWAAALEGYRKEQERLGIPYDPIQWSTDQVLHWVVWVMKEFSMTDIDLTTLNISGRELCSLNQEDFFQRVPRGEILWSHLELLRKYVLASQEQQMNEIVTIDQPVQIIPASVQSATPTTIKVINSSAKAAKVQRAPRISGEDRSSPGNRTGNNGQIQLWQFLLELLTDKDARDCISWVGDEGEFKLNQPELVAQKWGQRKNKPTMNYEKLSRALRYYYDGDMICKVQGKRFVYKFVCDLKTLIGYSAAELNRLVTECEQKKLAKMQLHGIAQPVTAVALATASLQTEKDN
# In short: as §1
# ERG = molecular target: T4, ERG (Homo sapiens, UniProt P11308 1-479); conditions: protein: recombinant; tags: N-terminal GST; dsDNA, one strand shown
# T4 sequence: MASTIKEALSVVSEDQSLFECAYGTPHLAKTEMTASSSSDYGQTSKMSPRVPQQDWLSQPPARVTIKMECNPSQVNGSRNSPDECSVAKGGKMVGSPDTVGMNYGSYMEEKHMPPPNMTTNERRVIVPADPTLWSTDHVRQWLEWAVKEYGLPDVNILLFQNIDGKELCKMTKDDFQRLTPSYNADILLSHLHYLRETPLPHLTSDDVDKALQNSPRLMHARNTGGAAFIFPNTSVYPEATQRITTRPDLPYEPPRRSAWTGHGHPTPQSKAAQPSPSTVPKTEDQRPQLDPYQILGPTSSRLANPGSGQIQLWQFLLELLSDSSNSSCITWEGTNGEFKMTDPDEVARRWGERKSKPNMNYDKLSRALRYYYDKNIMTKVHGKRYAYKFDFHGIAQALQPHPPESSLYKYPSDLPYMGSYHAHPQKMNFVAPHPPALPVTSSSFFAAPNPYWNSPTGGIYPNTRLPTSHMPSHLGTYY
# In short: as §1
# ELF1 = ELF1 (Homo sapiens, UniProt P32519 1-619); conditions: protein: recombinant; tags: N-terminal GST; dsDNA, one strand shown
# In short: as §1
# EHF = molecular target: T5, EHF (Homo sapiens, UniProt Q9NZC4 1-300); conditions: protein: recombinant; tags: N-terminal GST; dsDNA, one strand shown
# T5 sequence: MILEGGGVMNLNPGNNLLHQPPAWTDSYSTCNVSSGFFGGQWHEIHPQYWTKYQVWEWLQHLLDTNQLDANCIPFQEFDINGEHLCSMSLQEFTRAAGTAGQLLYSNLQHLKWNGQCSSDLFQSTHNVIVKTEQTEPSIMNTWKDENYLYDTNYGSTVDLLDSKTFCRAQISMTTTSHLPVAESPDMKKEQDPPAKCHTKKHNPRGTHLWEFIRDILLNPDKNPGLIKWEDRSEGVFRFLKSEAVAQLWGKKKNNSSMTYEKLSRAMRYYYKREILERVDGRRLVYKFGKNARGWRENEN
# In short: as §1
# SPI1 = SPI1 (Homo sapiens, UniProt P17947 1-270); conditions: protein: recombinant; tags: N-terminal GST; dsDNA, one strand shown
# In short: as §1
# SPIB = SPIB (Homo sapiens, UniProt Q01892 1-262); conditions: protein: recombinant; tags: N-terminal GST; dsDNA, one strand shown
# In short: as §1
# ELK3 = molecular target: T6, ELK3 (Homo sapiens, UniProt P41970 1-407); conditions: protein: recombinant; tags: N-terminal GST; dsDNA, one strand shown
# T6 sequence: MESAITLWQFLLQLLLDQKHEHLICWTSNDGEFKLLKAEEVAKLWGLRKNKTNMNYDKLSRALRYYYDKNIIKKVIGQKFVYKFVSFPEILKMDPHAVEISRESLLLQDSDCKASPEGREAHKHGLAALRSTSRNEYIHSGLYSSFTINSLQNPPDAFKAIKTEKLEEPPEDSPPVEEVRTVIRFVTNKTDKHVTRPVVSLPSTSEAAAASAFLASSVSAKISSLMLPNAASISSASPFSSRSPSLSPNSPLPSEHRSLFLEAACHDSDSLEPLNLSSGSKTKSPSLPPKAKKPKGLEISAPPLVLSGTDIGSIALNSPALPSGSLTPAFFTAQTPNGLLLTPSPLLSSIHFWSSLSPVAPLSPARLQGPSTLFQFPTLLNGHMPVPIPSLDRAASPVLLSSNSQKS
# In short: as §1
# FEV = molecular target: T7, FEV (Homo sapiens, UniProt Q99581 1-238); conditions: protein: recombinant; tags: N-terminal GST; dsDNA, one strand shown
# T7 sequence: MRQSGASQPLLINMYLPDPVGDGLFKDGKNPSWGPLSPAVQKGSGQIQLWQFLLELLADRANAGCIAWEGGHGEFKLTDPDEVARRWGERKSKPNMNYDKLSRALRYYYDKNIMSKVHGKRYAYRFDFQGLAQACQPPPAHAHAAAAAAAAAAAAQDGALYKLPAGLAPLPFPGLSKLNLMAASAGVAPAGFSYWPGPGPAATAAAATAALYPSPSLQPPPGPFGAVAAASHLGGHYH
# In short: as §1
# ETV5 = ETV5 (Homo sapiens, UniProt P41161 1-510); conditions: protein: recombinant; tags: N-terminal GST; dsDNA, one strand shown
# In short: as §1
# HSF1 = HSF1 (Homo sapiens, UniProt Q00613 1-529); conditions: protein: recombinant; tags: N-terminal GST; chain copies: 3; dsDNA, one strand shown
# In short: as §1
# SPIC = molecular target: T8, SPIC (Homo sapiens, UniProt Q8N5J4 1-248); conditions: protein: recombinant; tags: N-terminal GST; dsDNA, one strand shown
# T8 sequence: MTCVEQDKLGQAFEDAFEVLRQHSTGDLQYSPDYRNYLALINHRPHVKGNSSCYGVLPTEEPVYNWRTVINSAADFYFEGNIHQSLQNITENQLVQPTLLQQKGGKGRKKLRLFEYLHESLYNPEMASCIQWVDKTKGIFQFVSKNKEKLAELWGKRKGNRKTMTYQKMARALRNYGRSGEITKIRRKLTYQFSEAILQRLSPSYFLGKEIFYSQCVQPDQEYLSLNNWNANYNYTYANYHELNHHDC
# In short: as §1
# ELF4 = ELF4 (Homo sapiens, UniProt Q99607 1-663); conditions: protein: recombinant; tags: N-terminal GST; dsDNA, one strand shown
# In short: as §1
# ELK4 = molecular target: T9, ELK4 (Homo sapiens, UniProt P28324-2 1-405); conditions: protein: recombinant; tags: N-terminal GST; dsDNA, one strand shown
# T9 sequence: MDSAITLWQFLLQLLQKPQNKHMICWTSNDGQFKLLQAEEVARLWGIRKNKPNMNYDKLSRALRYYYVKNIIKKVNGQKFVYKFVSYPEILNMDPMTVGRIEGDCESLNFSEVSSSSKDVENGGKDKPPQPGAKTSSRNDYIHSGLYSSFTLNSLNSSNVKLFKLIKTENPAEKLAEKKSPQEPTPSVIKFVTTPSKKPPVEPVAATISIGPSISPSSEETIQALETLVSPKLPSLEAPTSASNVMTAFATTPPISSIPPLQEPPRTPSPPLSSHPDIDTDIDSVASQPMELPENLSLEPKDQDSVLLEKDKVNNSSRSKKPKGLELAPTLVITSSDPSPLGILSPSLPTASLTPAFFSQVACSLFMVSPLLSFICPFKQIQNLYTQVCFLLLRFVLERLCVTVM
# In short: as §1
# ETV2 = molecular target: T10, ETV2 (Homo sapiens, UniProt O00321 1-342); conditions: protein: recombinant; tags: N-terminal GST; dsDNA, one strand shown
# T10 sequence: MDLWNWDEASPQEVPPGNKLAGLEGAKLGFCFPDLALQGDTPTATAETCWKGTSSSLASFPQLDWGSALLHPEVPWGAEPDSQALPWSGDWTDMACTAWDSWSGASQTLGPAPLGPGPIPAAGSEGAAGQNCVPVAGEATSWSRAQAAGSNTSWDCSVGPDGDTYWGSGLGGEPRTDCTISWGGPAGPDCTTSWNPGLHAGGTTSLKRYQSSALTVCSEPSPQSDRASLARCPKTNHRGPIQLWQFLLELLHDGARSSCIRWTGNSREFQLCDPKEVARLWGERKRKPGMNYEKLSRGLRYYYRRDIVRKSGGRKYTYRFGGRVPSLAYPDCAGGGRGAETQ
# In short: as §1
# ELF3 = molecular target: T11, ELF3 (Homo sapiens, UniProt P78545 1-371); conditions: protein: recombinant; tags: N-terminal GST; dsDNA, one strand shown
# T11 sequence: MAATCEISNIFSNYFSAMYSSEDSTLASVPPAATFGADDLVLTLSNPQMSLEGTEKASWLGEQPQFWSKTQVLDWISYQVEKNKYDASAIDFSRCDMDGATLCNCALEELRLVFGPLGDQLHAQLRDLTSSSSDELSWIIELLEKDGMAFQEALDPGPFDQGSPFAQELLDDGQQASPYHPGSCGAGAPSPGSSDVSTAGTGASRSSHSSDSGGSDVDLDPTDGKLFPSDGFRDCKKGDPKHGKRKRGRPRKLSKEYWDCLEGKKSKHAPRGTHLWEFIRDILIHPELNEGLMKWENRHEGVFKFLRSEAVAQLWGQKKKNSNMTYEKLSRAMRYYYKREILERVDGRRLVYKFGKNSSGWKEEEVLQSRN
# In short: as §1
# CRX = CRX (Homo sapiens, UniProt O43186 1-299); conditions: protein: recombinant; tags: N-terminal GST; dsDNA, one strand shown
# In short: as §1
# ETV1 = ETV1 (Homo sapiens, UniProt P50549 1-477); conditions: protein: recombinant; tags: N-terminal GST; dsDNA, one strand shown
# In short: as §1
# Chain of ETV1 (P50549 whole entry): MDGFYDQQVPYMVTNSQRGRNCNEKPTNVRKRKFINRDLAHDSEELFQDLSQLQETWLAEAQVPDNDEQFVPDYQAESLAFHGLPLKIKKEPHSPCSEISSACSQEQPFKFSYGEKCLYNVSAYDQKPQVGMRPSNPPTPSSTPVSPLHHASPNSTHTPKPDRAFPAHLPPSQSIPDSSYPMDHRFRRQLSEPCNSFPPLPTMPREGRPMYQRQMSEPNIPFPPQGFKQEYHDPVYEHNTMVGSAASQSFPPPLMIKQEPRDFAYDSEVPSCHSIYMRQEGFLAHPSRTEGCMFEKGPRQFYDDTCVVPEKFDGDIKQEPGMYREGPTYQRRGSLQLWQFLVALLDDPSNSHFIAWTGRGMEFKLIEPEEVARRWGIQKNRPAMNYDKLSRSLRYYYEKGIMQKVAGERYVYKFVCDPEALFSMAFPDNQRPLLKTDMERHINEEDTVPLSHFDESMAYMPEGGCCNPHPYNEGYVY
# Chain of ELF1 (P32519 whole entry): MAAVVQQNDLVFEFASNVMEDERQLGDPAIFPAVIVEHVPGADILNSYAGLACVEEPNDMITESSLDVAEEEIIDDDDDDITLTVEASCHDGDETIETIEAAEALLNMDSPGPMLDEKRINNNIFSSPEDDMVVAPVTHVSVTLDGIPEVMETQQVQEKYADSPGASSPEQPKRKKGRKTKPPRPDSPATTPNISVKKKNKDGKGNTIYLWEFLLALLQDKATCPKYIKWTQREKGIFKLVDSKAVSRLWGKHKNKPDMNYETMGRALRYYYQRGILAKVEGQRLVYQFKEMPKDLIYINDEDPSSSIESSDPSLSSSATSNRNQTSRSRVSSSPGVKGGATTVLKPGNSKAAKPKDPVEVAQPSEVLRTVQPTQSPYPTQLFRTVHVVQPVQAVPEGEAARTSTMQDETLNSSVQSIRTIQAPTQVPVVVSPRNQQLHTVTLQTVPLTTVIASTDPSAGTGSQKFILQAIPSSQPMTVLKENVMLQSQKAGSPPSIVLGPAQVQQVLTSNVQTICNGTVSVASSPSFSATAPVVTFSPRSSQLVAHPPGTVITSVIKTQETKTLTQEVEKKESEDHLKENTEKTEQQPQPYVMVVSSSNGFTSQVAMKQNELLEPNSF
# Chain of SPIB (Q01892 whole entry): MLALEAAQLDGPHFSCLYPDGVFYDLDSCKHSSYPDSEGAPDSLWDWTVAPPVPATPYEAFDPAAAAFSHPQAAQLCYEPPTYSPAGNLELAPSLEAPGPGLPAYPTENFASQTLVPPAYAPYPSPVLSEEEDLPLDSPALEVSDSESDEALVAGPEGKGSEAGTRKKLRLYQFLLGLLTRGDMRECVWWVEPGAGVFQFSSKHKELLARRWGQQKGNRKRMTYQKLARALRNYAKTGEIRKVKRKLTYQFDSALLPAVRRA
# Chain of HSF1 (Q00613 whole entry): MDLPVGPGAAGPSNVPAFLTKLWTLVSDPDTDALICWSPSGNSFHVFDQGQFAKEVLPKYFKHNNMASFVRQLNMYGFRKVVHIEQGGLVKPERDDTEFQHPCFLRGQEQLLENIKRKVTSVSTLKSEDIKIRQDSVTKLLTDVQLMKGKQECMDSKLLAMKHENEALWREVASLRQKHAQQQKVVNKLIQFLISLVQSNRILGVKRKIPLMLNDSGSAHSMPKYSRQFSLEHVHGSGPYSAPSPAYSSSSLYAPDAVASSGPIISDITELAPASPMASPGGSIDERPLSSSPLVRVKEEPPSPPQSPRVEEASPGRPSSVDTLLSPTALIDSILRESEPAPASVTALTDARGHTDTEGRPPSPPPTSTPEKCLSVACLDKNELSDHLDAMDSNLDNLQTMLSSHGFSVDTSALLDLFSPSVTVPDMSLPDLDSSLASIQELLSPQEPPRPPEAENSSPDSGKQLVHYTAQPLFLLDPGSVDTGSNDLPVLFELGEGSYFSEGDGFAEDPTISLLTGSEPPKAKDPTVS
# Chain of ELF4 (Q99607 whole entry): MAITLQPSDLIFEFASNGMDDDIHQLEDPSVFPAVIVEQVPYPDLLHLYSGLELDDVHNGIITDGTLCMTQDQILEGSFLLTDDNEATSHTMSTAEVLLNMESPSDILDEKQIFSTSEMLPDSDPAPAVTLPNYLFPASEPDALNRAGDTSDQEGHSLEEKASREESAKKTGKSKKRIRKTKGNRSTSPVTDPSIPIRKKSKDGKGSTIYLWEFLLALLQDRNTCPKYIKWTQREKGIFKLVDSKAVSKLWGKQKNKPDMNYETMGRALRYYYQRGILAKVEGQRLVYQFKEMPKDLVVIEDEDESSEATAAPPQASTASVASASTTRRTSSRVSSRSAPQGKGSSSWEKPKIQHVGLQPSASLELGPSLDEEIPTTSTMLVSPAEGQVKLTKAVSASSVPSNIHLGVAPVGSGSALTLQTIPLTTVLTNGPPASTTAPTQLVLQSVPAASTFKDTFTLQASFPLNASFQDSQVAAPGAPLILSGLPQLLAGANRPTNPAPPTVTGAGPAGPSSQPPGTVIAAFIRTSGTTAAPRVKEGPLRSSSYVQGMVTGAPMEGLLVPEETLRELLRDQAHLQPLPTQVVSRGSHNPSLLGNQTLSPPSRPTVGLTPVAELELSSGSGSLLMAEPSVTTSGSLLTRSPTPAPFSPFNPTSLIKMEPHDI
# Chain of CRX (O43186 whole entry): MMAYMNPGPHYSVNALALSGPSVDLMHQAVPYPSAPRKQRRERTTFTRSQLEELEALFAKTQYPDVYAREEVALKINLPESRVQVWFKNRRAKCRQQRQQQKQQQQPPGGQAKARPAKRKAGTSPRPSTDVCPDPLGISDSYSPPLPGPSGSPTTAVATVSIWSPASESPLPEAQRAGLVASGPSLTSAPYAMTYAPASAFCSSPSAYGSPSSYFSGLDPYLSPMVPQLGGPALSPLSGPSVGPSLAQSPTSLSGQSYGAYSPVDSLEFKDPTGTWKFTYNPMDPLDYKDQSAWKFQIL
# Chain of ETV5 (P41161 whole entry): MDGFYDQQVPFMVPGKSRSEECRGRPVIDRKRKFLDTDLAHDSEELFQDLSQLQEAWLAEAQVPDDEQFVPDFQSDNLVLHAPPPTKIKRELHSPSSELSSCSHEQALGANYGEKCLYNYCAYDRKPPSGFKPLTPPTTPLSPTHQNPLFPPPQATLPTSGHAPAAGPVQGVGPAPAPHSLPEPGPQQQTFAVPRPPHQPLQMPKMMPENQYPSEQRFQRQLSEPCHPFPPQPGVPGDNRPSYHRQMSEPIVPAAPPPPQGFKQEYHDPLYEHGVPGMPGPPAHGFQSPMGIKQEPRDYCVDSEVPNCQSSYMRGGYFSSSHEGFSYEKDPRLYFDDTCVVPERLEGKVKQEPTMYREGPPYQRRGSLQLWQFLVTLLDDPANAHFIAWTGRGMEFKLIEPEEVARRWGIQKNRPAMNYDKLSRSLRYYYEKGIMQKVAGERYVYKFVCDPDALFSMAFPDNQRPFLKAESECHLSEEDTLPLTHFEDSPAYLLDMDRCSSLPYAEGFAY
sequence,measurement,setting,value
CGAACC,binding signal,FLI1,"1.1 fold enrichment (6-mer frequency, TF over GST control)"
same,binding signal,ELK1,"1.29 fold enrichment (6-mer frequency, TF over GST control)"
same,binding signal,GABPA,"1.22 fold enrichment (6-mer frequency, TF over GST control)"
same,binding signal,ERG,"1.15 fold enrichment (6-mer frequency, TF over GST control)"
same,binding signal,ELF1,"1.23 fold enrichment (6-mer frequency, TF over GST control)"
same,binding signal,EHF,"1.19 fold enrichment (6-mer frequency, TF over GST control)"
same,binding signal,SPI1,"1.17 fold enrichment (6-mer frequency, TF over GST control)"
same,binding signal,SPIB,"1.13 fold enrichment (6-mer frequency, TF over GST control)"
same,binding signal,ELK3,"1.21 fold enrichment (6-mer frequency, TF over GST control)"
same,binding signal,FEV,"1.24 fold enrichment (6-mer frequency, TF over GST control)"
same,binding signal,ETV5,"1.21 fold enrichment (6-mer frequency, TF over GST control)"
same,binding signal,HSF1,"1.47 fold enrichment (6-mer frequency, TF over GST control)"
same,binding signal,SPIC,"1.23 fold enrichment (6-mer frequency, TF over GST control)"
same,binding signal,ELF4,"1.26 fold enrichment (6-mer frequency, TF over GST control)"
same,binding signal,ELK4,"1.26 fold enrichment (6-mer frequency, TF over GST control)"
same,binding signal,ETV2,"1.2 fold enrichment (6-mer frequency, TF over GST control)"
same,binding signal,ELF3,"1.24 fold enrichment (6-mer frequency, TF over GST control)"
same,binding signal,CRX,"1.02 fold enrichment (6-mer frequency, TF over GST control)"
same,binding signal,ETV1,"1.13 fold enrichment (6-mer frequency, TF over GST control)"
